TDP1 cell CPT = DT40-hTDP1 cell growth loss with CPT; 420,000 tested, 12% active; Potency, µM (top dose mostly 46.2 µM), usual class: inhibitors; chicken DT40 Tdp1-/-;hTDP1 cells + 20 nM CPT, ATP luminescence, 48 h; also: nearly all actives have a fitted effect of over 55% in size
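Chicken DT40 Tdp1-/- cells stably complemented with human TDP1 were seeded at 400 cells/well in medium containing 20 nM camptothecin, exposed to pin-transferred compounds, and grown at 37 °C for at least 48 hr. Viability was read as ATP luminescence.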
IL-1B inflam inh = inflammasome signaling inhibition, IL-1 beta readout; THP-1 LPS/ATP IL-1B secretion, AlphaLISA, 16 h; hits give low values; activity change, % at 57.5 µM; 360,000 tested, 4.7% active; AID 743279; in the data active = activity change below about -50%; inconclusive = mostly about -30% to -49%
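Secreted IL-1B measured by AlphaLISA bead assay after 16 h compound exposure of THP-1 cells; compounds (final up to 57.5 uM) added 1 h before LPS (250 ng/mL) and ATP (1.25 mM) stimulation; lower signal means less secretion.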
TDP1 block = TDP1 (human) enzyme inhibition. Q9NUW8. recombinant TDP1, AlphaScreen DNA substrate cleavage. Potency, µM (top dose mostly 130 µM), most hits filed as inhibitors. 350,000 tested, 0.28% active. AID 485290; also: nearly all actives have a fitted effect of over 40% in size
Target sequence (Q9NUW8 whole entry, looked up): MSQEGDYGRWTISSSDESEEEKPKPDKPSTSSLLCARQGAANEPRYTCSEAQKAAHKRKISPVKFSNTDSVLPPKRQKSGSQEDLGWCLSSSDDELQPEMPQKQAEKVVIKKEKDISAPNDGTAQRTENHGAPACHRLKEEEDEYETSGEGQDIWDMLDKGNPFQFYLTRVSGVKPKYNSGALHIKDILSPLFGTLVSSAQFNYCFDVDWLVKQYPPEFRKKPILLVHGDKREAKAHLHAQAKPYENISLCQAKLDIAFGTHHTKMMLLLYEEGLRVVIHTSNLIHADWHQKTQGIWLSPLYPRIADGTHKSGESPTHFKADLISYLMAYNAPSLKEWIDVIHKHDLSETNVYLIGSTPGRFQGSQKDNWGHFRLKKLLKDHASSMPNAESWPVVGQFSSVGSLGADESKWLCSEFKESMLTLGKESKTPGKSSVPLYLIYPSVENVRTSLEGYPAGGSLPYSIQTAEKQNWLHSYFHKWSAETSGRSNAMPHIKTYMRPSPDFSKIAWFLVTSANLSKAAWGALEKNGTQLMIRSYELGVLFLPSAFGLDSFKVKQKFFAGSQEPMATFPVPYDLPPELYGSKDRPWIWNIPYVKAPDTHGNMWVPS
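Compounds were preincubated with Tdp1 (1 nM final) for 15 min at room temperature before substrate (15 nM final) started a 5 min reaction; beads (10 ug/ml final) were then added for 10 min before AlphaScreen detection.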
TGFb SMAD3 inh = blocks TGF-b signaling. AID 588855. 410,000 tested, 1.2% active. HepG2 CAGA-GFP TGF-b/SMAD3 reporter, GFP fluorescence, 18 h; TGF-beta stimulated, 500 pg/mL final. Potency, µM (doses to about 46.1 µM), actives largely listed as inhibitors; also: nearly all actives have a fitted effect of over 65% in size
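Inhibition of TGF-beta-driven CAGA-GFP reporter expression in HEPG2 cells is measured by cellular GFP fluorescence after 18 h stimulation with 500 pg/mL recombinant TGF-beta in 1% FBS medium at 37 degrees C.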
TDP1 cell noCPT = qHTS for Inhibitors of human tyrosyl-DNA phosphodiesterase 1 (TDP1): qHTS in cells in absence of CPT | DT40 Tdp1-/- hTDP1 cells, no CPT, ATP luminescence, 48 h | Potency, µM (series often up to 46.2 µM), most hits filed as inhibitors | 420,000 tested, 15% active | AID 686978, 2013; also: nearly all actives have a fitted effect of over 55% in size
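Cells were dispensed at 400 per well, compounds added by pin tool, plates incubated ≥48 hr at 37 °C, then CellTiter-Glo added for 30 min at room temperature before luminescence reading. Line: DT40 Tdp1-/- complemented with hTDP1; camptothecin omitted.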
HepG2 tox = HepG2 cytotoxicity, counter-screen for TGF-b inhibitors; HepG2 CAGA-GFP viability, ATP luminescence, 18 h; Potency, µM (titrated, usually from 46.1 µM), usual class: cytotoxic; 410,000 tested, 0.76% active
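HepG2 CAGA-GFP cells (1000/well, DMEM with 1% FBS) received compound, then TGF-beta at 500 pg/mL final, and were incubated 18 hours at 37 degrees C. Viability was read by CellTiter-Glo luminescence. Media-only wells were set as complete cell-killing and DMSO as no toxicity.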
Numbers stand for hits; n = inactive; u = inconclusive; x = no result given; [ ] = another dose, or the depositor's remark. Most compounds without a hit are left out; they make up all but 19% or so of the library. Unless noted, calls follow the shape of the dose curve; as a rule, active = well fitted curve in the direction sought with a large enough effect; inconclusive = small, poorly fitted or top-dose-only effect, or another doubt; inactive = no such curve, though single readings can be large; an effect the other way counts as inactive or inconclusive.

SMILES | TDP1 cell CPT | IL-1B inflam inh | TDP1 block | TGFb SMAD3 inh | TDP1 cell noCPT | HepG2 tox
O=C(Nc1ccccc1)C1Cc2c(-c3ccc(Cl)cc3)ccnc2O1 (centres undefined) | u | -51 | x | n | u | n
c1ccc(C[C@H]2CN=C(Nc3ccccc3)N2CC2CCCC2)cc1 | 10.3µM | -69.5 | x | x | 11.6µM | x
Cc1cc(C)c(S(=O)(=O)NCCc2cc3cc(C)c(C)cc3[nH]c2=O)c(C)c1 | n | x | n | n | n | n
CC(C)(C)C(=O)[C@@H]1[C@@H]2C(=O)N(c3ccc4c(c3)OCCO4)C(=O)[C@@H]2C2c3ccccc3C=CN21 (some centres undefined) | u | n | n | n | 23.1µM | n
C=C1C2CC[C@@]3(C)C(c4ccoc4)OC(=O)C[C@@]13OC1CC(=O)C(C)(C)C(C(O)C(=O)OC)[C@]12C (some centres undefined) | u | x | n | x | u | x
O=C(Nc1ccncc1)C1CCN(S(=O)(=O)c2ccc(Cl)cc2)CC1 | 23.1µM | n | n[0.505 µM] | n | 16.4µM | n
COc1ccc(C(=O)Nc2ccc3nc(N4CCN(C)CC4)cc(C)c3c2)c(OC)c1 | u | -86 | x | u | u | n
COc1cccc(NC(=S)N(CCCN2CCC(C)CC2)Cc2cccs2)c1 | n | n | n | u | u | n
CC1CCN(C(=O)CSc2nc3c(c(=O)n2C)SC(C)C3)CC1 (centres undefined) | u | n | n | n | 20.6µM | n
COc1ccccc1NC(=O)C1=C(C)Nc2nc3ccccc3n2C1c1ccccc1Cl (centres undefined) | 15µM | x | n | n | u | n
COc1ccc(-c2nc3ccc(Cl)cn3c2Cc2ccc(C)cc2)cc1OC | u | n | x | n | u | n
COc1ccc(-n2c(=O)/c(=C\c3cccs3)s/c2=C(/C#N)C(=O)NCCN2CCOCC2)cc1 | 13µM | n | n | n | u | n
Cc1cc(C)cc(NC(=O)CCn2cnc3ccccc3c2=O)c1 | n | x | n | n | n | n
Cc1cc(C)c(S(=O)(=O)NCCS(=O)(=O)N2CCN(c3ccccc3)CC2)c(C)c1 | 23µM | x | n | u | 18µM | n
Cc1ccc(-c2nc3scc(CCNS(=O)(=O)c4ccc(C)c(C)c4)n3n2)cc1 | u | x | n | u | 21µM | n
COc1ccc(NC(=O)c2cc3c(s2)CCC(C)C3)cc1S(=O)(=O)N1CCOCC1 (centres undefined) | u | n | n | u | 21µM | n
CCc1ccccc1NC(=O)c1cccc(NC(=O)/C=C/c2ccco2)c1 | 18µM | n | n | n | 21µM | n
Cc1ccc(Cl)cc1N1CCN(C(=O)Cn2c(-c3cccs3)cc3cc(F)ccc32)CC1 | n | x | n | n | n | n
O=C(CNC1=NCCC1)c1ccc2c(c1)OCCO2 | u | n | n | n | 18µM | n
COc1c(Cl)ccc(Cl)c1C(=O)O | n | x | n | x | n | x
O=c1cc(N2CCNCC2)oc2c(-c3ccccc3)cccc12 | x | x | n | x | x | x
Cc1cccc(OCC(=O)N(Cc2ccc(C(C)(C)C)cc2)Cc2ccco2)c1 | 20.6µM | x | n | n | 10.3µM | n
CCOCCc1nn2c(=O)cc(COC(=O)C(CC)c3ccccc3)nc2s1 (centres undefined) | u | x | n | n | u | n
CCN(C(=O)CN1C(=O)COc2ccc(S(=O)(=O)N3CCOCC3)cc21)c1ccc(OC)cc1 | n | n | n | n | u | n
Cc1noc(C)c1C(=O)N1CCC[C@@]2(CCN(c3ccccc3)C2)C1 | n | x | x | x | u | x
CCC(C)NCCCOc1ccc(Cl)cc1C(C)(C)C (centres undefined) | u | n | u | n | u | n
Cc1ccc2nc(NC(=O)CSc3nccn3Cc3ccccc3)sc2c1 | 25.9µM | x | n | u | u | n
O=C(Nc1ncc(Cc2cccc(Cl)c2)s1)c1ccc([N+](=O)[O-])cc1 | u | n | n | u | 8.2µM | n

From PubChem BioAssay
